From PubChem BioAssay AID687038 (Broad Institute, 2013)

Test: miR-21 levels after miR-122 inhibitor treatment, dose response, selectivity assay for miR-122 inhibitor project, cell-based, Huh7, RT-qPCR, dry powder (AID 687038)
Conditions: Huh7 miR-21 levels, qRT-PCR, 48 h; series mostly up to 35 µM; relative miR-21 level (fold): at the top concentration;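 active means curve showing a falling signal whose half-maximal concentration is at most twice the top valid dose; inconclusive means flat curve with a moderate drop, or an unreliable fit; inactive means the rest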

Relative miR-21 level (fold), inactive:
C[C@@H]1CN([C@@H](C)CO)S(=O)(=O)c2ccc(C#Cc3ccncc3)cc2O[C@@H]1CN(C)C(=O)C1CCOCC1 0.684 fold, CCCC#Cc1ccc2c(c1)O[C@H](CN(C)C(=O)COC)[C@H](C)CN([C@@H](C)CO)S2(=O)=O 0.974 fold, CCN(CC)C(=O)c1cccc(NC(=O)c2ccc(Cl)cc2Cl)c1 0.676 fold, CO[C@@H]1CN(C)C(=O)c2cc(NC(=O)c3ccc4c(c3)OCO4)ccc2OC[C@H](C)NC[C@@H]1C 1.07 fold, CO[C@@H]1CN(C)C(=O)c2cc(NS(=O)(=O)c3ccc(Oc4ccccc4)cc3)ccc2OC[C@H](C)NC[C@@H]1C 0.767 fold, CN(C)CCN1C(=O)c2cccc3cc(N)cc(c23)C1=O 2.02 fold, O=C(NCCC1=CCCCC1)c1ccc2c(c1)sc1nc(-c3ccccc3)cn12 0.99 fold, CN(C)CCCOc1nn(Cc2ccccc2)c2ccccc12 2.12 fold, Cc1cc(C(C)(C)C)cc(S(=O)(=O)N2CCOCC2)c1C 0.967 fold, OCc1ccc(-c2nn(Cc3ccccc3)c3ccccc23)o1 1.18 fold, O=C(Nc1ccc(-c2nc3ccccc3o2)cc1)c1cc(-n2cnnc2)ccc1Cl 0.344 fold, COCC(=O)N(C)C[C@H]1Oc2cc(C#Cc3cccnc3)ccc2S(=O)(=O)N([C@H](C)CO)C[C@H]1C 2.76 fold, C[C@H]1CN([C@@H](C)CO)C(=O)c2cc(C#Cc3ccccc3F)cnc2O[C@@H]1CN(C)C(=O)C1CCCCC1 0.5 fold, CCCC#Cc1ccc2c(c1)O[C@H](CN(C)C(=O)c1ccncc1)[C@H](C)CN([C@@H](C)CO)S2(=O)=O 0.809 fold, COCC(=O)N(C)C[C@H]1Oc2cc(-c3ccc(C#N)cc3)ccc2S(=O)(=O)N([C@H](C)CO)C[C@H]1C 0.916 fold, Cn1c(=O)c(=O)n(C)c2cc(S(=O)(=O)N3CCOCC3)ccc21 1.13 fold, C[C@H]1CN([C@@H](C)CO)C(=O)c2cc(C#Cc3ccccc3F)cnc2O[C@H]1CN(C)C(=O)C1CCCCC1 0.507 fold, Nc1ccc(Oc2ccc(Br)cc2)cc1 0.414 fold, Cc1cc(C(C)(C)C)cc(S(=O)(=O)NCCc2ccncc2)c1C 1.35 fold, CN1C(=O)c2cc(NC(=O)c3cccc(F)c3)ccc2OC[C@@H]2O[C@@H](CC(=O)O)CC[C@H]21 1.08 fold [at 30 µM], CN1C(=O)c2cc(NC(=O)c3cccc(F)c3)ccc2OC[C@@H]2O[C@@H](CC(=O)O)CC[C@@H]21 0.771 fold, COc1ccc(S(=O)(=O)N(C)C[C@@H]2Oc3ncc(/C=C/c4ccccc4)cc3C(=O)N([C@@H](C)CO)C[C@@H]2C)cc1 1.54 fold, O=C(NCc1ccccc1Cl)c1ccc(CNc2c(NC3CCCCC3)c(=O)c2=O)cc1 0.249 fold, CN1C(=O)c2cc(NC(=O)c3cccc(F)c3)ccc2OC[C@H]2O[C@@H](CC(=O)O)CC[C@@H]21 1.06 fold, C[C@@H]1CN([C@H](C)CO)S(=O)(=O)c2ccc(C#Cc3ccncc3)cc2O[C@H]1CN(C)C(=O)C1CCOCC1 0.753 fold, Cc1cccc(NC(=O)Nc2ccc3c(c2)C(=O)N(C)[C@@H]2CC[C@@H](CC(=O)NCc4ccccc4Cl)O[C@H]2CO3)c1 1.3 fold, COCC(=O)N(C)C[C@H]1Oc2cc(-c3ccccc3F)ccc2S(=O)(=O)N([C@@H](C)CO)C[C@H]1C 0.547 fold, CN1C(=O)c2cc(NC(=O)c3cccc(F)c3)ccc2OC[C@@H]2O[C@H](CC(=O)O)CC[C@@H]21 0.75 fold, C[C@H](CO)N1C[C@H](C)[C@H](CN(C)C(=O)C2CCOCC2)Oc2cc(C#Cc3ccncc3)ccc2S1(=O)=O 0.799 fold, CN1C(=O)c2cc(NC(=O)c3cccc(F)c3)ccc2OC[C@H]2O[C@H](CC(=O)O)CC[C@H]21 0.703 fold, C[C@@H]1CN([C@@H](C)CO)S(=O)(=O)c2ccc(C#Cc3ccncc3)cc2O[C@H]1CN(C)C(=O)C1CCOCC1 0.725 fold, O=C(c1ccc(CNc2c(NC3CCCCC3)c(=O)c2=O)cc1)N1CCc2ccccc21 0.61 fold
